PubChem BioAssay AID1159580 (chemical genetic matrix, 2015)
In all, about 5,500 compounds went through this assay and about 2,000 (36%) were called active. Another 18% or so got no clear call; they are omitted. Rule as the data show it: active = normalized growth mostly below about 0.91 (no sharp cut-off); inconclusive = no clear call, values can overlap the other calls; inactive = mostly above about 0.92. The list shows a part of the results.

Assay: chemical genetic growth profiling, strain panel (AID 1159580);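 also: tested at 20 µM; growth read once vehicle control cultures reached saturation at 30 °C; 1 = growth at the plate median or of vehicle wells; lower values mean less growth of the strain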
Conditions: S. cerevisiae deletion strains, growth OD

Measured: normalized growth

CCOc1ccc2c(c1)C(C)=CC(C)(C)N2
inactive: locus YAL013W, strain DEP1, active compounds read low 0.99 | locus YAL021C, strain ccr4, active compounds read low 0.99 | locus YAL026C, strain drs2, active compounds read low 0.983 | locus YAL030W, strain snc1, active compounds read low 0.996 | locus YBL061C, strain skt5, active compounds read low 0.988 | locus YBR009C, strain hhf1, active compounds read low 0.996 | locus YBR021W, strain FUR4, active compounds read low 0.983 | locus YBR023C, strain chs3, active compounds read low 0.994 | locus YBR171W, strain sec66, active compounds read low 0.982 | locus YBR229C, strain ROT2, active compounds read low 0.986 | locus YBR231C, strain swc5, active compounds read low 0.991 | locus YBR279W, strain paf1, active compounds read low 0.99 | locus YCL011C, strain gbp2, active compounds read low 0.989 | locus YCL016C, strain dcc1, active compounds read low 0.995 | locus YCL029C, strain bik1, active compounds read low 0.959 | locus YCL061C, strain MRC1, active compounds read low 0.994 | locus YCL069W, strain vba3, active compounds read low 0.987 | locus YCR088W, strain abp1, active compounds read low 0.983 | locus YDL005C, strain med2, active compounds read low 0.974 | locus YDL035C, strain GPR1, active compounds read low 1.01 | locus YDL040C, strain nat1, active compounds read low 0.987 | locus YDL074C, strain BRE1, active compounds read low 0.973 | locus YDL101C, strain DUN1, active compounds read low 0.976 | locus YDL134C, strain PPH21, active compounds read low 0.983 | locus YDL185W, strain tfp1, active compounds read low 0.977 | locus YDL192W, strain arf1, active compounds read low 0.984 | locus YDR001C, strain nth1, active compounds read low 0.986 | locus YDR069C, strain doa4, active compounds read low 0.995 | locus YDR101C, strain arx1, active compounds read low 0.984 | locus YDR137W, strain rgp1, active compounds read low 1.01 | locus YDR150W, strain NUM1, active compounds read low 0.993 | locus YDR159W, strain sac3, active compounds read low 0.989 | locus YDR162C, strain NBP2, active compounds read low 0.99 | locus YDR195W, strain ref2 0.98 | locus YDR297W, strain sur2, active compounds read low 0.989 | locus YDR318W, strain mcm21, active compounds read low 0.987 | locus YDR334W, strain swr1, active compounds read low 0.975 | locus YDR335W, strain msn5, active compounds read low 0.995 | locus YDR388W, active compounds read low 0.984 | locus YDR392W, strain spt3, active compounds read low 0.95 | locus YDR502C, strain sam2, active compounds read low 0.993 | locus YEL003W, strain gim4, active compounds read low 0.992 | locus YEL037C, strain rad23, active compounds read low 0.984 | locus YEL061C, strain CIN8 (second series), active compounds read low 0.99 | locus YEL061C, strain CIN8, active compounds read low 0.997 | locus YER015W, strain faa2, active compounds read low 0.99 | locus YER016W, strain bim1, active compounds read low 0.999 | locus YER110C, active compounds read low 0.979 | locus YER111C, strain swi4, active compounds read low 0.982 | locus YER155C, strain BEM2 (second series), active compounds read low 0.98 | locus YER155C, strain BEM2, active compounds read low 0.989 | locus YER167W, strain BCK2, active compounds read low 1 | locus YFR010W, strain ubp6, active compounds read low 0.977 | locus YGL078C, strain dbp3, active compounds read low 0.991 | locus YGL086W, strain mad1, active compounds read low 1 | locus YGL167C, strain pmr1, active compounds read low 0.978 | locus YGL173C, strain kem1, active compounds read low 0.98 | locus YGL227W, strain vid30, active compounds read low 0.98 | locus YGL240W, strain doc1, active compounds read low 0.985 | locus YGL248W, strain PDE1, active compounds read low 0.985 | locus YGL253W, strain hxk2, active compounds read low 0.984 | locus YGR078C, strain PAC10, active compounds read low 0.981 | locus YGR135W, strain pre9, active compounds read low 0.974 | locus YGR229C, strain SMI1, active compounds read low 1.01 | locus YGR252W, strain gcn5, active compounds read low 1.07 | locus YHR013C, strain ard1, active compounds read low 0.977 | locus YHR027C, strain rpn1, active compounds read low 0.979 | locus YHR030C, strain SLT2, active compounds read low 0.994 | locus YHR079C, strain IRE1 (second series), active compounds read low 0.975 | locus YHR094C, strain hxt1, active compounds read low 0.988 | locus YHR129C, strain ARP1, active compounds read low 0.987 | locus YHR142W, strain chs7, active compounds read low 0.98 | locus YHR200W, strain rpn10, active compounds read low 0.978 | locus YIL066C, strain RNR3, active compounds read low 0.974 | locus YIL073C, strain SPO22, active compounds read low 0.981 | locus YIL125W, strain kgd1, active compounds read low 0.998 | locus YIR030C, strain dcg1, active compounds read low 0.981 | locus YJL092W, strain hpr5, active compounds read low 0.986 | locus YJL095W, strain BCK1 (second series), active compounds read low 0.99 | locus YJL095W, strain BCK1, active compounds read low 0.971 | locus YJL115W, strain asf1, active compounds read low 0.984 | locus YJL129C, strain trk1, active compounds read low 0.996 | locus YJL134W, strain LCB3, active compounds read low 0.994 | locus YJL154C, strain vps35, active compounds read low 0.98 | locus YJL164C, strain tpk1, active compounds read low 0.993 | locus YJL166W, strain qcr8, active compounds read low 1 | locus YJL168C, strain set2, active compounds read low 0.984 | locus YJL187C, strain SWE1 (second series), active compounds read low 0.964 | locus YJL187C, strain SWE1, active compounds read low 0.988
